Experimental data from paper PMC5540273 (PLoS ONE, 2017).

What was measured:
Details in all cases: concentration: 1 μM, replicates: in singlicate; n = 1
[1] = tested on: AKT3
[2] = tested on: ALK
[3] = tested on: T1, AMPK-alpha1
T1 construct: gene PRKAA1

[4] = tested on: T2, AMPK-alpha2
T2 construct: gene PRKAA2

[5] = tested on: ANKK1
[6] = tested on: T3, ARK5
T3 construct: gene NUAK1

[7] = tested on: T4, ASK1
T4 construct: gene MAP3K5

[8] = tested on: T5, ASK2
T5 construct: gene MAP3K6

[9] = tested on: AURKA
[10] = tested on: AURKB
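Also: KINOMEscan kinase panel screen.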

| SMILES | %Inh [1] [%] | %Inh [2] [%] | %Inh [3] [%] | %Inh [4] [%] | %Inh [5] [%] | %Inh [6] [%] | %Inh [7] [%] | %Inh [8] [%] | %Inh [9] [%] | %Inh [10] [%] |
| --- | --- | --- | --- | --- | --- | --- | --- | --- | --- | --- |
| OCCOCCn1ccc2ncnc(Nc3ccc(Oc4cccc(Cl)c4)c(Cl)c3)c21 | 0 | 0 | 0 | 0 | 0 | 0 | 0 | 0 | 0 | 0 |
| Clc1ccc(-c2cc(-c3c[nH]nc3-c3ccccn3)ccn2)cc1 [GW681251] | 0 | 19 | 2 | 0 | 0 | 4 | 0 | 0 | 4 | 8 |
| CSc1ccc(NC2=C(c3ccccc3Cl)C(=O)NC2=O)cc1 [SB-342411] | 0 | 0 | 25 | 0 | 20 | 0 | 0 | 0 | 21 | 2 |
| C[C@H]1CC[C@@H](C(=O)Nc2ccccc2)CN1c1cc(-c2ccc3c(N)n[nH]c3c2)nc(N)n1 [GSK2283293] | 0 | 30 | 0 | 13 | 11 | 1 | 0 | 5 | 0 | 6 |
| Fc1ccc(-c2ncn(CCCNCc3ccccc3)c2-c2ccncc2)cc1 | 0 | 0 | 22 | 0 | 0 | 0 | 11 | 1 | 19 | 8 |
| CN1CCC(n2cnc(-c3ccc(F)cc3)c2-c2ccnc(NC3CCNCC3)n2)CC1 [SB-229482] | 32 | 22 | 0 | 12 | 0 | 0 | 0 | 0 | 34 | 40 |
| CSc1nn2c(=O)cc(N3CCOCC3)nc2n1Cc1cccc(Cl)c1Cl [GSK2347225] | 1 | 30 | 11 | 20 | 19 | 7 | 14 | 0 | 21 | 0 |
| Nc1nccc2scc(-c3ccc4c(c3)CCN4C(=O)Cc3cc(F)ccc3F)c12 [GSK2587663] | 0 | 8 | 0 | 11 | 1 | 0 | 6 | 13 | 0 | 8 |
| CCc1nc(-c2cccc(N(C)S(=O)(=O)c3ccccc3)c2)c(-c2ccnc(Nc3ccc(N4CCN(C(C)=O)CC4)nc3)n2)s1 [GSK1645895] | 0 | 18 | 0 | 0 | 26 | 16 | 12 | 0 | 19 | 10 |
| O=c1cc(N2CCOCC2)nc2n(Cc3cccc(Cl)c3)ccn12 [GSK2296823] | 0 | 32 | 0 | 0 | 22 | 14 | 0 | 0 | 0 | 3 |
| Cl.c1ccc(Cn2ncc3cc(Nc4ncnc5ccccc45)ccc32)cc1 [GW273749] | 0 | 16 | 0 | 0 | 0 | 0 | 0 | 1 | 10 | 8 |
| CS(=O)(=O)CCNCc1nc(-c2ccc3ncnc(Nc4ccc(OCc5cccc(F)c5)c(Cl)c4)c3c2)cs1.Cl [GW583340] | 0 | 0 | 0 | 0 | 0 | 11 | 11 | 0 | 5 | 0 |
| Cn1ccc2ncnc(Nc3ccc(Oc4cccc(Cl)c4)c(Cl)c3)c21 | 0 | 0 | 18 | 20 | 0 | 22 | 0 | 11 | 0 | 33 |
| FC(F)(F)c1cc(Nc2nccc(-c3c(-c4ccc(Cl)cc4)nn4ncccc34)n2)ccc1Cl [GW829351] | 0 | 8 | 0 | 0 | 0 | 0 | 0 | 0 | 5 | 0 |
| COc1ccc(Nc2nccc(N3CCC(NC(=O)Nc4ccc5c(c4)OCO5)C3)n2)cc1 (centres unmarked) [GSK1379745] | 0 | 20 | 24 | 24 | 2 | 9 | 9 | 5 | 6 | 13 |
| NC(=O)c1sc(-n2cnc3ccccc32)cc1OCc1ccccc1F [GSK1024306] | 0 | 5 | 6 | 0 | 0 | 31 | 0 | 0 | 0 | 0 |
| CCCc1ccc(S(=O)(=O)NC2CCN(c3ccnc(Nc4ccc(OC)cc4)n3)C2)cc1 (centres unmarked) [GSK1379737] | 0 | 30 | 0 | 0 | 0 | 0 | 0 | 0 | 0 | 32 |
